# Screening data (PubChem)
# hcDAF-12 act: H. contortus DAF-12 nuclear receptor activators, primary screen, cell-based, luminescence, HEK293, lit1-tk-luc reporter | HEK293 hcDAF-12 lit1-tk-luc reporter; 0% DMSO, 100% Δ7-dafachronic acid | activation, % at 6.8 µM | 370,000 tested, 1.4% active;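 active = activation above the mean of all tested compounds plus 3 SD, cut at about 5.5% in these data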;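 also: 100% = response to 3 µM Δ7-dafachronic acid high control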
# ssDAF-12 act: S. stercoralis DAF-12 nuclear receptor activators, primary screen, cell-based, luminescence, HEK293, GRIP1 co-expression, lit1-tk-luc | Nuclear hormone receptor DAF-12 (Strongyloides stercoralis) | activation, % at 6.8 µM | HEK293 ssDAF-12/GRIP1 lit1-tk-luc reporter; % of 3 µM dafachronic acid response | AID 652126, 2013 | 370,000 tested, 1% active;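 active = activation above the mean over all tested compounds plus 3 SD, cut at about 0.9% in these data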;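 also: 0% = DMSO-only wells and 100% = 3 µM delta7-dafachronic acid wells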
# DAX1 inh-1: DAX1 (NR0B1) inhibitors, primary screen, cell-based, HEK293, Gal4-DAX1, luciferase luminescence | Nuclear receptor subfamily 0 group B member 1 (Homo sapiens), P51843 | HEK293 Gal4-DAX1 luciferase reporter | inhibition, % at 6.75 µM | 340,000 tested, 0.99% active | AID 504766, 2011;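 active = inhibition above the mean over all tested compounds plus 3 SD, cut at about 4.2% in these data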;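 also: 0% = DAX1-transfected cells with DMSO and 100% = empty-vector control cells with DMSO; inhibition shows as a rise in luminescence from relieved DAX1 repression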
# Target sequence (P51843 207-470 limits assumed): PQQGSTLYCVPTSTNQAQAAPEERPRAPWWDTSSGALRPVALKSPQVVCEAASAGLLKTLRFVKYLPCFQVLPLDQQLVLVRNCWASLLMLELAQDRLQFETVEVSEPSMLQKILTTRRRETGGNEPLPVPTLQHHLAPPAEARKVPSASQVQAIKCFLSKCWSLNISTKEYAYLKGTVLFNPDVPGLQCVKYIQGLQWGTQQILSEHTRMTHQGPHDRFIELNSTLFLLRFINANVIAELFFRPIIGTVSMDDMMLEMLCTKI
# hgDAF-12 ag: H. glycines DAF-12 receptor agonists, primary screen, cell-based, luminescence, HEK293, GAL4 fusion, UAS-luciferase | 370,000 tested, 1.8% active | Nuclear hormone receptor DAF-12 (Heterodera glycines), GAL4 fusion | HEK293 GAL4-hgDAF12 UAS-luciferase reporter, agonist luminescence; normalized to butyrate control | AID 687014, 2013 | activation, % at 6.8 µM;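 active = activation above a cutoff set at the mean of all screened compounds plus 3 SD, cut at about 10% in these data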;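 also: 0% = DMSO wells and 100% = sodium butyrate wells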
# DAX1 inh-2: DAX1 (NR0B1) inhibitors on StAR promoter, primary screen, cell-based, luminescence, SF-1 (NR5A1), full-length DAX-1 | inhibition, % at 6.8 µM | 370,000 tested, 1.1% active | AID 652010, 2013 | HEK293T StAR-luciferase reporter, SF-1/DAX-1 repression relief;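 active = inhibition above the mean over all tested compounds plus 3 SD, cut at about 3.6% in these data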;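 also: 0% = DAX-1 cells with DMSO and 100% = cells lacking DAX-1 with DMSO; higher inhibition means more luminescence from relief of DAX-1 repression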
# Active calls of the source: *; · = no result given. Hits are enriched below; roughly 4.1% of the tested compounds scored in any of these assays.
SMILES,hcDAF-12 act,ssDAF-12 act,DAX1 inh-1,hgDAF-12 ag,DAX1 inh-2
O=c1c2cc(Cl)ccc2nc(-c2ccc(Cl)c(Cl)c2)n1O,4,0,4.5*,0,0
Cc1ccc(C(=O)N/N=C/c2c[nH]c3ccccc23)o1,6.4*,0,0,7,0
CCCCn1c(N)c(N(CCOC)C(=O)CSc2ccccc2C)c(=O)[nH]c1=O,-1,0,5.3*,3,0
O=C(Nc1cccc2nsnc12)c1ccc2c(c1)OCCO2,5.6*,0,1,10,2
Cn1cccc1Cc1nnc(SCC(=O)N2CCOCC2)n1-c1ccc(F)cc1,-2,-1,4.2*,0,-1
CCc1nc2ccccc2c(=O)n1NC(=O)c1c(O)c2ccccc2[nH]c1=O,0,-1,4.9*,-2,0
C/C(=N\NC(=O)CCn1nnc2ccccc21)c1ccco1,-1,0,4.7*,-2,0
Cc1ccc(Cc2c(-c3cccc(Cl)c3)nc3c4ccccc4ccn23)cc1,4,0,·,4,1
CCCN1CCN(CCCNC(=O)Cn2cc3c(n2)CCCC3)CC1,1,-1,1,3,1
COCCNC(=S)N(C)[C@H]1C[C@H]2c3[nH]c4cccc(-c5ccccc5)c4c3CCN2C(=O)[C@H]1[C@H](C)O,-3,0,·,0,0
Cc1ccc(Cc2c(C(C)(C)C)nc3cc(C)c(Br)c(C)n23)cc1,4,1.2*,·,2,-1
CCn1nccc1C(=O)Nc1ccc(Cl)cn1,1,-1,0,2,0
O=C(c1cc(-c2ccc(F)cc2)on1)N1CCCCCC1,2,0,3,12*,2
CC(/C=N/NC(=O)c1ccccc1F)c1ccccc1 (stereo not drawn),2,0,6.6*,11*,2
CC(=O)Nc1ccc(C(/C=C/c2ccccc2)Cc2ccccc2)cc1 (stereo not drawn),-2,-1,·,3,-1
COc1cccc(CNC(=O)C2CCC(CNS(=O)(=O)c3cccc4cccnc34)CC2)c1OC (stereo not drawn),0,-1,·,-2,0
O=C(NCc1cc(Cl)cc(Cl)c1)c1csc([C@@H]2O[C@H](CO)[C@H](O)[C@H](O)[C@H]2O)n1,-1,-1,·,-2,0
CCC(=O)Nc1ccc2c(c1)OCCO2,-1,-2,-1,-1,-1
Cc1ccc(S(=O)(=O)NN/C(=N/S(=O)(=O)c2ccccc2)c2ccccc2)cc1,-2,-1,0,0,0
COc1ccc2c(CC(=O)OCC(=O)N3CCc4ccccc43)coc2c1,0,-1,-2,1,0
CCOC(=O)c1c(-c2ccccc2)csc1NC(=O)c1ccc(S(=O)(=O)N2CCOCC2)cc1,0,-1,2,11*,0
O=C(NCCCCCCOC1=NS(=O)(=O)c2ccccc21)C(=O)Nc1ccccc1,-1,-1,0,11*,0
O=C(N/N=C/c1ccc(OC(=O)c2ccccc2Br)cc1)c1ccccn1,5,0,1,10,5.8*
C=CCN(CC#CC1=CCCCC1)CC1CC1,-1,-1,·,-2,0
O=C1CN(C(=O)N[C@@H](Cc2ccccc2)C(=O)N[C@@H](Cc2ccccc2)C(=O)O)c2ccccc2N1,0,-1,1,-2,1
SMILES,hcDAF-12 act,ssDAF-12 act,DAX1 inh-1,hgDAF-12 ag,DAX1 inh-2
Oc1ccc(Cl)cc1-c1cc(-c2ccccc2)n[nH]1,5.7*,1,1,11*,1
O=C(Cc1c[nH]c2ccccc12)Nc1ccc(Nc2cccnc2)cc1,0,0,·,-2,-1
COC(=O)c1[nH]c2c(c1C)C(=O)CC(c1ccccc1)C2 (stereo not drawn),0,0,1,-4,0
Cc1nnc(SCC(=O)N2CCN(C(=O)c3ccco3)CC2)n1C,0,-1,4.7*,1,-1
CCOC(=O)C1CCCN(C(=O)CNC(=O)c2ccc(Br)o2)C1 (stereo not drawn),-1,-1,0,1,0
CCC(C)CCN1C(Nc2ccccc2)=NC[C@@H]1CC(C)C (stereo partly drawn),-1,-1,4.8*,2,0
CCOc1ccccc1C(=O)NN1C(=O)CCC1=O,4,1.0*,3,4,0
O=C(CSc1nnc(SCC(=O)c2ccco2)s1)c1ccco1,2,0,-1,-1,-1
CCCCOC(=O)c1ccc(NC(=S)N2CCN(c3ncc4c(=O)c(C(=O)O)cn(CC)c4n3)CC2)cc1,-2,-1,4.3*,-3,0
Cc1ccc(S(=O)(=O)N2OC(c3ccccc3)C[C@H]2CC=C(c2ccccc2)c2ccccc2)cc1 (stereo partly drawn),-1,-1,·,-1,·
COc1ccc(C#Cc2c(-c3ccsc3)oc3ccc(-c4cc(OC)c(OC)c(OC)c4)cc23)cc1,5.6*,-1,0,4,-1
CC(=O)NC(=S)Nc1sc2c(c1C(N)=O)CCC(C)C2 (stereo not drawn),3,1,5.0*,10,2
O=C(Nc1ccc(Br)cc1Br)Nc1cccc2[nH]c([C@@H]3O[C@H](CO)[C@@H](O)[C@H](O)[C@H]3O)nc12,0,0.9*,·,5,1
C[C@H]1[C@@H](NC(=O)c2ccc(Cl)cc2)CC[C@@]23CCCN2C(=O)CCC[C@@H]13,-2,-2,·,3,·
Oc1ccc(/C=N/Nc2ccc(C(F)(F)F)cn2)c(O)c1,-1,-1,0,-4,-2
O=c1c2c3c(sc2n(CCN2CCOCC2)c(=O)n1C1CCCCC1)CCCCC3,2,-1,·,0,1
CC(C)c1ccc(C(=O)NN2C(=O)C3CCCCC3C2=O)cc1 (stereo not drawn),5,-1,2,11*,3.8*
CC(=O)Nc1ccc(C(CCCc2ccccc2)C2=CCCCC2)cc1 (stereo not drawn),-2,-1,·,4,-1
O=C(CC1NCCc2ccccc21)Nc1ccc(Oc2ccccc2)cc1 (stereo not drawn),-2,-1,-1,-1,0
O=C(NC1CCC1)c1ccc(C#CC2CC2)c[n+]1[O-],-1,0,·,11*,2
Cc1cccc(-c2ccc3c(c2)C2CC3CCN2Cc2ccc3c(c2)OCO3)c1 (stereo not drawn),-1,0,-1,0,4.0*
COc1ccc(Cn2cc(COC(=O)NCC(C)C)nn2)cc1,-1,-1,·,3,-1
CC(=O)c1cccc(OCC(=O)N(CCC2=CCCCC2)c2c(N)n(Cc3ccccc3)c(=O)[nH]c2=O)c1,1,-2,4.3*,1,0
COC(=O)c1sccc1NC(=O)c1ccc2c(c1)OCO2,3,-1,0,-3,0
